Experimental data from the supplement of paper PMC3334620.
Whole data set: some 33,000 sequences, median “E-score (-0.5 to 0.5)” near -0.012, cut for the highest 2% near 0.29. For the sample, the highest values were picked, then their nearest neighbours and some sequences at random.

Target: T1, Ybr033w (UniProt P38073)
T1 sequence: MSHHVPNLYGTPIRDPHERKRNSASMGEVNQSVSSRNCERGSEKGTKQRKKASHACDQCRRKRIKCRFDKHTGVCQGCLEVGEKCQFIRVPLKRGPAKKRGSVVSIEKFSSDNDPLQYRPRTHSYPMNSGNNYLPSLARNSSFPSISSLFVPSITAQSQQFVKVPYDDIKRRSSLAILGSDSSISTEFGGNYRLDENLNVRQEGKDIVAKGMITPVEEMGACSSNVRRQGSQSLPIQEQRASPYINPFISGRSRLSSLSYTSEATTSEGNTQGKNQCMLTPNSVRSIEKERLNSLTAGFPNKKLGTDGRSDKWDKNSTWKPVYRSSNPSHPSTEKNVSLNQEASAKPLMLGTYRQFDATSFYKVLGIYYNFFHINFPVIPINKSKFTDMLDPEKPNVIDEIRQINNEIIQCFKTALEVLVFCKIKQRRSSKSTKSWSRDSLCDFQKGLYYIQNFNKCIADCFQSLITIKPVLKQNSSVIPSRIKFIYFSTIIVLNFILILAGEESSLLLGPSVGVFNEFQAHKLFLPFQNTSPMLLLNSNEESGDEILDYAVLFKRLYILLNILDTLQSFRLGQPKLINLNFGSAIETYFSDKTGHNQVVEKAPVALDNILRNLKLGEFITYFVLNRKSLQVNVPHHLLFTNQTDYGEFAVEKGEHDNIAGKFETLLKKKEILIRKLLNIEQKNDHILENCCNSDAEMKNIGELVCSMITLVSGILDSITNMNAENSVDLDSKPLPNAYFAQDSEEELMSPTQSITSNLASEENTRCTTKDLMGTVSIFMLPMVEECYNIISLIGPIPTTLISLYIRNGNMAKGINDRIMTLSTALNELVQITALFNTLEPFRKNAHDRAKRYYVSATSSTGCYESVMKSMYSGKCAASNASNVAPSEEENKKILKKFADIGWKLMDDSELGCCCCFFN
Test: PBM E-score (8-mer binding enrichment) (E-score (-0.5 to 0.5)); higher = stronger / more preferred TF binding
Conditions: protein concentration: 200 nM; construct: GST-full length
Description: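 Universal 'all 10-mer' protein binding microarrays (Agilent AMADID 015681) probed with GST-tagged S. cerevisiae TFs (full-length or DBD) made by in vitro transcription/translation (PURExpress), about 100-200 nM. Bound TF was detected with fluorescent anti-GST. Each ungapped 8-mer (which stands for itself and its reverse complement) is scored by the PBM enrichment score (E-score), a modified Wilcoxon-Mann-Whitney statistic from -0.5 to +0.5, computed with the Universal PBM Analysis Suite. Scale: above 0.35 generally sequence-specific binding.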

Row | Sequence | PBM E-score
1 | AATCAAAA | 0.225
2 | TTCTAGAA | 0.102
3 | GGAAGAAA | 0.34
4 | TGATTAAA | 0.27
5 | GCTATATA | 0.194
6 | GGAAAACC | -0.11
7 | ACCAACAC | -0.0108
8 | ATTGTTTG | 0.118
9 | AAAATAAT | 0.319
10 | GTAATTAA | 0.105
11 | CACTAGTA | 0.0533
12 | ACTATTAA | 0.325
13 | CCACCGGA | 0.172
14 | ATTAGATA | 0.222
15 | GTGGATCA | 0.0654
16 | ATTAATTA | 0.387
17 | GCAAATAA | 0.322
18 | TCAAAACA | 0.298
19 | GGGAACAA | 0.381
20 | TGGGGAAA | 0.0688
21 | ATTAACAG | 0.0928
22 | GAATACTA | 0.204
23 | AAAAAAAC | 0.24
24 | CATTAATG | 0.23
25 | GTAGATTA | 0.216

Row | Sequence | PBM E-score
26 | GTCTGACA | 0.00461
27 | ATCCATGA | -0.0662
28 | ATAGTAAA | 0.277
29 | CATTTCAA | 0.242
30 | CTGGAAAA | 0.377
31 | ATCGAAAT | 0.119
32 | CCTTGAAA | 0.0714
33 | CCTAAATA | 0.118
34 | CTACAGCA | 0.0371
35 | TAGTAATA | 0.241
36 | ACGGAAGA | 0.338
37 | AGAATTCC | 0.0767
38 | AATGATTC | 0.306
39 | TAGATTAA | 0.312
40 | GTGCGGTA | -0.0389
41 | CTACAAAG | 0.0965
42 | CTCAAGTA | 0.0799
43 | CATTGTAC | 0.0182
44 | AATTTACT | 0.311
45 | GACATATA | 0.185
46 | AGTAATTG | 0.129
47 | ACCGGAAA | 0.151
48 | AAATTGAA | 0.127
49 | AATTACGA | 0.277
50 | GCGTGAAA | 0.0243

Row | Sequence | PBM E-score
51 | AAAGGAAC | 0.163
52 | GAACATCC | 0.303
53 | AACAAACT | 0.341
54 | GAGAGATC | -0.00339
55 | CGGAGGGA | -0.057
56 | GAGTATCA | 0.0233
57 | AATTCCGT | 0.312
58 | TCATAAGA | 0.114
59 | CTATTGAG | -0.0501
60 | AATTCTCC | 0.293
61 | ACATTAAT | 0.235
62 | AATTGTCA | 0.139
63 | ATTTTTTC | 0.316
64 | CAATATTA | 0.27
65 | GTAAGTCA | 0.0193
66 | GCTATTCC | -0.0267
67 | ACCTTTAA | 0.126
68 | AGTCCTTA | -0.049
69 | AAACGGAA | 0.341
70 | ATTCACAG | 0.0908
71 | CCGGAAGC | 0.0751
72 | TCGATAAA | 0.167
73 | AGCTCTGA | -0.0863
74 | ATTTAATA | 0.325
75 | CAACAAAC | 0.161

Row | Sequence | PBM E-score
76 | AAATGATT | 0.273
77 | AAAATGAA | 0.081
78 | AAATATGT | 0.252
79 | ATTCCGAC | 0.157
80 | GCTATTTA | 0.132
81 | TAGGCTGA | -0.0515
82 | ATTAATCG | 0.166
83 | ACGAACAT | 0.151
84 | AACAGTGA | -0.0153
85 | GATATTCA | 0.12
86 | CATATTAA | 0.347
87 | AGCGTTGC | -0.0711
88 | CAACAATC | 0.256
89 | CGGTTCTA | 0.0953
90 | CTCATTAA | 0.23
91 | AGAACAGG | -0.125
92 | AAAAGTAT | 0.13
93 | AGAATAAT | 0.163
94 | CTCACTTA | 0.0375
95 | CTTAGCTC | -0.12
96 | AATATTCC | 0.45
97 | TTAACGAA | 0.296
98 | TAAACTCA | 0.147
99 | CTGCACCC | -0.204
100 | ATCTAAGC | 0.0351

Row | Sequence | PBM E-score
101 | TTGATAAA | 0.368
102 | GGAATTCA | 0.288
103 | AGGATTAG | 0.161
104 | GACGTCAA | -0.013
105 | CAAATTTA | 0.237
106 | GTCTATTA | -0.0198
107 | AGTCACAT | 0.0586
108 | AGTACAAG | 0.0813
109 | GGCTACCA | -0.203
110 | GTGGATTA | 0.164
111 | AATAGGAC | 0.0355
112 | ACTTACCC | 0.114
113 | CTAATTCC | 0.0934
114 | TCAATTAA | 0.252
115 | TATTGGCA | 0.0828
116 | ACTTCCGA | -0.0181
117 | CATATCAG | 0.0658
118 | GAAAAACA | 0.295
119 | TAAGTTAA | 0.206
120 | AAAAGACC | -0.141
121 | AGGATTAA | 0.361
122 | AAAATTAA | 0.308
123 | GCGATACA | 0.0586
124 | CTCTTCGA | 0.0693
125 | CAGTATCA | -0.0137

Row | Sequence | PBM E-score
126 | CAAGTCTC | -0.0267
127 | CAGAGTGC | -0.126
128 | AGATTATG | 0.148
129 | GATTAATA | 0.328
130 | ACATCAGG | 0.038
131 | AAGATTAG | 0.219
132 | ATAATTCA | 0.241
133 | GTTCCGAA | 0.29
134 | GACGAGTA | 0.0188
135 | CATATTCA | 0.0595
136 | TCCTCGAA | 0.126
137 | AAAACTAT | 0.217
138 | CTTACTTA | 0.0259
139 | GCGGAAAA | 0.396
140 | ATCTACTG | 0.143
141 | GATGTTCA | -0.079
142 | AGATTATC | 0.301
143 | CTATTAAC | 0.268
144 | CCGGAACA | 0.447
145 | TAAGCAAA | 0.179
146 | TTCCAGAA | 0.294
147 | TAAATATA | 0.353
148 | AATACTCA | 0.229
149 | AGAATGGA | 0.0873
150 | AGTTATTA | 0.173

Row | Sequence | PBM E-score
151 | ACGATAAT | 0.163
152 | AGAGTGTG | -0.0636
153 | ATCGTTTC | 0.184
154 | CACCGTGG | -0.311
155 | AATATCAC | 0.239
156 | CGCTACAA | 0.111
157 | AGAATAAG | 0.14
158 | AGTGCTAC | -0.0555
159 | CCACTTAC | 0.0573
160 | ACGGATAA | 0.276
161 | TAAGTGAA | 0.293
162 | AAACTTAA | 0.259
163 | GAGTGAAA | 0.129
164 | ATTACTCG | 0.132
165 | AGTATAAA | 0.266
166 | CAAAAATG | 0.157
167 | ACATATTG | 0.193
168 | AAAATAAC | 0.189
169 | TACACTAA | 0.0217
170 | ATATTTTG | 0.234
171 | AATTTCCC | 0.226
172 | ACACCTGA | -0.0619
